# Reference: PubChem BioAssay (EPA / NIEHS)
# Active and inactive are the calls of the source. Rule for the calls: active = hit-call score of the fitted dose curve at least 0.9, where 1 is the maximum; inactive = score below 0.9.
# Test: CCTE_Shafer_MEA_dev_firing_rate_mean: CCTE's Neural Network Formation Assay for Mean Firing Rate, Shafer Lab (AID 2284031);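 for AC50: curve fitted for loss of firing so AC50 reflects decreased mean firing rate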
# Experimental: CCTE_Shafer_MEA_dev assay is conducted using Axion Biosystems 48 well microelectrode array (MEA) plates and Maestro recording system. Each well of the MEA plate contains a grid of 16 microelectrodes embedded in the culture surface. Electrically active cells, such as neurons, can be cultured over the electrodes, and electrical activity in these cells can be recorded extracellularly. The spontaneous firing of neurons is captured from each electrode on a microsecond timescale providing both temporally and spatially precise data. […] The CCTE_Shafer_MEA_dev assay uses primary cultures of rat cortical neurons. Recordings are made on days post-plating 5, 7, 9 and 12. As these cultures mature over time, neural networks develop functional activity and form cohesive networks in which electrical activity can be highly coordinated. CCTE_Shafer_MEA_dev_firing_rate_mean is 1 of 19 assay components of the CCTE_Shafer_MEA_dev assay. It measures the frequency of spikes (action potential firings) as the total number of spikes divided by the length of the recording in a microelectrode array (MEA) using Axion Biosystems Maestro 768 channel amplifier with the AxIS adaptive spike detector. The firing rate is averaged across the active electrodes to report a well-mean value. To collapse across multiple recordings made on days post-plating 5, 7, 9 and 12, the trapezoidal area-under-the-curve of the component is calculated.Data from the assay component CCTE_Shafer_MEA_dev_firing_rate_mean was analyzed into 1 assay endpoint. This assay endpoint, CCTE_Shafer_MEA_dev_firing_rate_mean, was analyzed in the negative analysis fitting direction relative to DMSO as the negative control and baseline of activity. Using a type of functional reporter, gain or loss-of-signal activity can be used to understand electrical activity.
# On the day prior to culture, each well was coated thoroughly with 150 uL of 0.05% polyethyleneimine (PEI, Sigma Cat P3143) in 50 mM HEPES (Sigma Cat H7523) at a pH of 8. The plate was incubated at 37C for one hour. PEI was rinsed out with 500 uL of sterile water three times. Plates were stored at 4C until the day of culture. This culture was plated at a seeding density of 1.5 x 10^5 cells/well on a 48-well MEA plate, prepared as described above. Cells were administered via a 25 uL media/laminin ([…]; Sigma Cat L2020-1MG) drop directly onto the microelectrode array, as adding the cells with the laminin results in better attachment than pre-coating with laminin. After 2 hours, an additional 475 uL of cortical media was added and the cells returned to the incubator. Exposure starts at day 0 of plating and is continued over twelve days of network development until the experiment is terminated. Cells are fed with fresh medium on DIV 5 and 9, following the recordings on those days. The entire volume of media in the well is exchanged and any vehicle or compound treatment is renewed. Complete details are found in OP-NHEERL/ISTD/SBB/TJS/2015-03-r0 (available on request, email shafer.tim@epa.gov). Measurement of the electrical activity is non-invasive, and recordings can be made from the same plate over multiple different days of the culture. In cortical neurons, this allows for the measurement of extracellular action potentials over the period during which networks form in the MEA plate.
SMILES,outcome,AC50
C=CCOC(F)(C(F)(F)F)C(F)(F)F,inactive,
FC(F)OCC(F)(F)C(F)(F)F,inactive,
CCOCn1c(-c2ccc(Cl)cc2)c(C#N)c(Br)c1C(F)(F)F,,3.01 µM (active)
NC(=O)c1ccc(N)nc1,,9.03 µM (active)
Cc1cc(C(F)(C(F)(F)F)C(F)(F)F)ccc1NC(=O)c1cccc(I)c1C(=O)NC(C)(C)CS(C)(=O)=O,inactive,
CC(=O)C(F)(F)C(F)(F)F,inactive,
CS(=O)(=O)c1ccc(C(=O)C2C(=O)CCCC2=O)c(Cl)c1COCC(F)(F)F,inactive,
CC1(C)[C@H](C(=O)O[C@H](C#N)c2cccc(Oc3ccccc3)c2)[C@@H]1/C=C(\Cl)C(F)(F)F,inactive,
O=S(=O)(F)C(F)(F)C(F)(F)C(F)(F)C(F)(F)F,inactive,
CC(F)(F)CC(F)(F)F,inactive,
CC(C)[C@@H](Nc1ccc(C(F)(F)F)cc1Cl)C(=O)OC(C#N)c1cccc(Oc2ccccc2)c1 (stereo not given in full),inactive,
OC(Cc1ccccc1Cl)(Cn1[nH]cnc1=S)C1(Cl)CC1 (stereo not given),,20.8 µM (active)
C=CC(F)(C(F)(F)F)C(F)(F)C(F)(F)F (stereo not given),inactive,
CNC(=O)CSP(=O)(OC)OC,inactive,
Cc1ccccc1OP(=O)(Oc1ccccc1C)Oc1ccccc1C,inactive,
